Most compounds without a hit are left out; they make up all but 1.6% or so of the library.
KCNQ2 inh – inhibitors of rat KCNQ2 potassium channel; CHO-K1 KCNQ2, FluxOR thallium flux, 20 min; active compounds read low; B-score at 10 µM; 1.1% of 310,000 active; O88943;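 active means fluorescence ratio B-score at most minus 3 library SDs, with starting brightness B-score within 2 library SDs, cut at about -5.5 in these data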
KCNQ2 pot – KCNQ2 (rat) channel potentiation; 0.54% of 310,000 active; B-score at 10 µM; CHO-K1 KCNQ2, FluxOR thallium flux fluorescence; active compounds read high; AID 2239; O88943;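 active means fluorescence ratio B-score at least 3 SD of library B-scores, with initial fluorescence B-score within 3 of them, cut at about 5.3 in these data; same plate scores as AID 2156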;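 further: B-score of peak minus minimum over baseline fluorescence ratio after K+ and Tl+ stimulus; positive B-score means potentiation of KCNQ2 with more thallium influx and brighter signal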
KCNQ2 inh conf – confirmation of rat KCNQ2 potassium channel inhibitors; shares compounds with KCNQ2 inh; KCNQ2-expressing cells, thallium flux, inhibition; active compounds read low; activity change, negative = inhibition, % at 10 µM; 57% of 1,000 active; AID 493025
KCNQ1 spec – human KCNQ1 activity in KCNQ2 inhibitor specificity screen. shares compounds with KCNQ2 inh. KCNQ1-expressing cells, FluxOR thallium flux fluorescence; active compounds read low. activity change, negative = inhibition, % at 10 µM. 15% of 1,000 active. AID 493026;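 active means activity change at least 3 SD of negative controls below their mean in both duplicate wells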;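 further: CHO cells stably transfected with KCNQ1 and depolarized by potassium stimulus; peak minus minimum fluorescence over baseline after thallium addition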
Target sequence (P51787 whole entry, looked up): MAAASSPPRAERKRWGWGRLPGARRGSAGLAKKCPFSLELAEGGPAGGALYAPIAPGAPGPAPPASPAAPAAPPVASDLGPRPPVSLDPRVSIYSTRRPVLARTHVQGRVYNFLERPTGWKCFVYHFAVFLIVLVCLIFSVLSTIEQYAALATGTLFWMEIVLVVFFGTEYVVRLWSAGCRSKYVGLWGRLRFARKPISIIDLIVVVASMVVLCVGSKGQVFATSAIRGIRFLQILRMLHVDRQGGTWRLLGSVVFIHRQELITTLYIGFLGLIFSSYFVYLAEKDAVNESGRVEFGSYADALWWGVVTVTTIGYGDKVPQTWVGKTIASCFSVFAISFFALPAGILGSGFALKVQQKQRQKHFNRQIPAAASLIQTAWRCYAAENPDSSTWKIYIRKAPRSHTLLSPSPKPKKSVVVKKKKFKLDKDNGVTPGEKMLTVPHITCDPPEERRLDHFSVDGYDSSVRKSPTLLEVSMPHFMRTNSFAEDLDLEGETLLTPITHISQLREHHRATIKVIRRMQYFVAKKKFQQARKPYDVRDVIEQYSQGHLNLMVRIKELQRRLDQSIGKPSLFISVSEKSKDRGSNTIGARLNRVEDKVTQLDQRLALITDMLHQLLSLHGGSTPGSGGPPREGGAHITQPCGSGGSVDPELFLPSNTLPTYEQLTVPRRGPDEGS
CHO Tl ctr – activity in parental CHO cells lacking KCNQ2 | activity change, % at 10 µM | 14% of 1,000 active | thallium flux counter-screen; active compounds read low | AID 493029 | shares compounds with KCNQ2 inh
KCNQ2 patch conf – blocks rat KCNQ2 current in automated patch clamp | KCNQ2-expressing cells | shares compounds with KCNQ2 inh | calls only at 10 µM | 49% of 550 active | AID 588531
Each line names hits and unclear results; the compound was inactive in the other large screens (follow-up assays come after a bar, where shown). Unless noted, how the calls were made is not given here.

CC1CCCCN1C(=O)COC(=O)C1CCN(S(=O)(=O)c2ccc3c(c2)OCCO3)CC1 (configuration not stated)	none
Cc1ccc(NC(=O)C(NC2CCCC2)c2ccccc2)cc1Cl (configuration not stated)	KCNQ2 inh -6.81 | KCNQ2 inh conf -36.5% | KCNQ1 spec -39.0% | CHO Tl ctr -36.0% | KCNQ2 patch conf inactive
COc1cccc(C(=O)Nc2cccc(C(=O)NCC(C)C)c2)c1	KCNQ2 inh -6.69 | KCNQ2 inh conf inactive | KCNQ1 spec inactive | CHO Tl ctr inactive
COc1cccc(-c2nc(NCC3CCCO3)c3ccccc3n2)c1O (configuration not stated)	none (no result: KCNQ2 pot)
COc1cc(NC(=O)C(Cc2ccccc2)n2cccc2)cc(OC)c1 (configuration not stated)	none (no result: KCNQ2 pot)
Fc1ccc(C(c2ccc(F)cc2)N2CCN(C/C=C/c3ccccc3)CC2)cc1	KCNQ2 inh -8.6 | KCNQ2 inh conf inactive | KCNQ1 spec inactive | CHO Tl ctr inactive
CN(Cc1ccc(N(C)C)cc1)C(=O)c1cc2ccccc2o1	none (no result: KCNQ2 pot)
CC(C)c1ccc(C(=O)N/N=C/c2cccc(Cl)c2Cl)cc1	KCNQ2 inh -9.5 | KCNQ2 inh conf inactive | KCNQ1 spec inactive | CHO Tl ctr inactive
CS(=O)(=O)N(Cc1ccco1)CC(O)Cn1c2ccccc2c2ccccc21 (configuration not stated)	KCNQ2 inh -8.17 | KCNQ2 inh conf -26.5% | KCNQ1 spec inactive | CHO Tl ctr inactive | KCNQ2 patch conf active
O=c1c2ccccc2nc(COc2ccccc2)n1/N=C/c1ccco1	KCNQ2 inh -10.2 | KCNQ2 inh conf inactive | KCNQ1 spec inactive | CHO Tl ctr inactive
C=CCn1c(Sc2ncc([N+](=O)[O-])s2)n[nH]c1=O	KCNQ2 inh -9.8 | KCNQ2 inh conf -40% | KCNQ1 spec inactive | CHO Tl ctr inactive | KCNQ2 patch conf inactive
COc1ccc2[nH]c3c(NCCC4=CCCCC4)ncnc3c2c1	KCNQ2 inh -9.1 | KCNQ2 inh conf inactive | KCNQ1 spec inactive | CHO Tl ctr inactive
CCC1COCCS(=O)(=O)N1Cc1ccc(F)cc1 (configuration not stated)	none
Cc1ccc(C)c(N2CCN(C(=O)CCC(=O)Nc3nnc(C(F)(F)F)s3)CC2)c1	none
OC(CNCc1ccco1)COc1ccccc1 (configuration not stated)	none (no result: KCNQ2 pot)
CN(NC(=O)c1ccccc1Cl)c1ncc(C(F)(F)F)cc1Cl	none
CCn1c(=O)c(C(=O)NCc2ccccc2)c(O)c2ccccc21	none (no result: KCNQ2 pot)
Cc1cc(C)c(S(=O)(=O)NCc2ccccn2)cc1C	none (no result: KCNQ2 pot)
C=CCn1c(SCC(=O)c2cc(C)n(C(C)COC)c2C)nc2sc(C)c(C)c2c1=O (configuration not stated)	KCNQ2 inh -10.8 | KCNQ2 inh conf inactive | KCNQ1 spec inactive | CHO Tl ctr inactive
O=C(NCc1ccco1)c1ccc(-c2ccccc2Cl)o1	KCNQ2 inh -7.11 | KCNQ2 inh conf inactive | KCNQ1 spec inactive | CHO Tl ctr inactive
CCN(CC)c1c([N+](=O)[O-])c(=O)n(C)c2ccccc12	none (no result: KCNQ2 pot)
Cc1c(Cl)cccc1NC(=O)CSc1nc2ncc(Cl)cc2[nH]1	none
Cc1ccc(F)cc1NC(=O)c1c(-c2ccccc2)noc1C	KCNQ2 inh -8.1 | KCNQ2 inh conf inactive | KCNQ1 spec inactive | CHO Tl ctr inactive
CC1CCN(C(=O)C(Cc2ccccc2)n2cccc2)CC1 (configuration not stated)	none (no result: KCNQ2 pot)
CCN1CCc2c(C#N)c(N3CCCCC3)nc(N3CCOCC3)c2C1	none (no result: KCNQ2 pot)
CC(Oc1ccc(Cl)cc1Cl)C(=O)N/N=C1\CCCc2ccccc21 (configuration not stated)	KCNQ2 inh -6.67 | KCNQ2 inh conf -32.0% | KCNQ1 spec inactive | CHO Tl ctr inactive | KCNQ2 patch conf active
S=c1[nH]c2ccc(Cl)cc2[nH]1	none
COc1ccc(-c2csc(NCc3ccco3)n2)cc1C	none (no result: KCNQ2 pot)
CCOC(=O)c1cnc2c(OC)cccc2c1N1CCN(c2ccccc2OC)CC1	KCNQ2 inh -12 | KCNQ2 inh conf -30% | KCNQ1 spec inactive | CHO Tl ctr inactive | KCNQ2 patch conf inactive
CC(C)n1c(NCc2nc3ccccc3n2C)nc2ccccc21	none (no result: KCNQ2 pot)
O=C(Cc1n[nH]c(=O)c2ccccc12)NC(c1ccccc1)c1ccccc1	none
CCN(c1ccccc1)S(=O)(=O)c1ccc(C(=O)N(C)CCc2ccc(OC)c(OC)c2)cc1	none
COc1cccc(NC(=O)C(C)SCc2ccccc2)c1 (configuration not stated)	none
Clc1ccc(CSc2cc3c(nn2)-c2ccccc2CC3)cc1Cl	KCNQ2 inh -8.3 | KCNQ2 inh conf -27% | KCNQ1 spec inactive | CHO Tl ctr inactive | KCNQ2 patch conf inactive
CSc1ccccc1C(=O)NCc1ccccc1C	none (no result: KCNQ2 pot)
O=C(Nc1ccccc1)Nc1n[nH]c2nnc(-c3ccccc3)c(-c3ccccc3)c12	none
COc1ccc2c(C)cc(SCc3c(C)noc3C)nc2c1	KCNQ2 inh -10 | KCNQ2 inh conf inactive | KCNQ1 spec inactive | CHO Tl ctr inactive
COc1ccc(C(=O)NC(C)C2CC3CCC2C3)c(OC)c1 (configuration not stated)	none (no result: KCNQ2 pot)
Clc1ccccc1CSc1cc2c(nn1)-c1ccccc1CC2	KCNQ2 inh -8.1 | KCNQ2 inh conf -19% | KCNQ1 spec inactive | CHO Tl ctr inactive | KCNQ2 patch conf inactive
CC1CCCC(C)N1CCCNC(=O)c1nn(C)c2c1CSc1ccccc1-2 (configuration not stated)	none
CCC(C)NC(=O)CN(c1cc(Cl)cc(Cl)c1)S(C)(=O)=O (configuration not stated)	none
N#CCSc1nc2c(c(=O)n1Cc1ccco1)C1(CCCC1)Cc1ccccc1-2	none (no result: KCNQ2 pot)
COCCn1ccc2c(OCC(=O)NCCc3ccccc3)cccc2c1=O	none
Cc1ccc(NC(=S)N2CCN(S(C)(=O)=O)CC2)cc1Cl	none (no result: KCNQ2 pot)
CC(C)=CCc1cc2c(=O)c3c(O)c4c(cc3oc2c(O)c1O)OC(C)C4(C)C (configuration not stated)	KCNQ2 inh -8.55 | KCNQ2 inh conf inactive | KCNQ1 spec inactive | CHO Tl ctr inactive
CCc1cc(/C(Cc2ccc3ccccc3n2)=N\O)c(O)cc1O	KCNQ2 inh -12 | KCNQ2 inh conf -35% | KCNQ1 spec -42% | CHO Tl ctr -27% | KCNQ2 patch conf active

Screens deposited in PubChem by Johns Hopkins Ion Channel Center.
